Structures are written as SMILES. Records with an inconclusive call do not appear. Entries that show only a call come without a potency. The source made the active and inactive calls. Calls come from the whole dose curve; as a rule, active = well fitted inhibition curve with a large enough effect; inconclusive = small, poorly fitted or top-dose-only effect, or effect the other way; inactive = flat fitted curve, though single readings scatter. Positions of bridges follow the written chain, without caps; N, C: chain ends. Non-standard residues stand in square brackets, D forms with d. Residues, ends and D or L forms follow the SMILES beside them. ξ: configuration not given here. *: point of attachment. ξDab(CH2SO3H) = NC(CCNCS(=O)(=O)O)C(=O)O; Heptanoyl(6-Me) = CC(C)CCCCC(=O)*; Dab = NCC[CH](N)C(=O)O
Potency is the fitted concentration of half-maximal effect.

Sequence of Menin (Homo sapiens) (O00255 whole entry, looked up): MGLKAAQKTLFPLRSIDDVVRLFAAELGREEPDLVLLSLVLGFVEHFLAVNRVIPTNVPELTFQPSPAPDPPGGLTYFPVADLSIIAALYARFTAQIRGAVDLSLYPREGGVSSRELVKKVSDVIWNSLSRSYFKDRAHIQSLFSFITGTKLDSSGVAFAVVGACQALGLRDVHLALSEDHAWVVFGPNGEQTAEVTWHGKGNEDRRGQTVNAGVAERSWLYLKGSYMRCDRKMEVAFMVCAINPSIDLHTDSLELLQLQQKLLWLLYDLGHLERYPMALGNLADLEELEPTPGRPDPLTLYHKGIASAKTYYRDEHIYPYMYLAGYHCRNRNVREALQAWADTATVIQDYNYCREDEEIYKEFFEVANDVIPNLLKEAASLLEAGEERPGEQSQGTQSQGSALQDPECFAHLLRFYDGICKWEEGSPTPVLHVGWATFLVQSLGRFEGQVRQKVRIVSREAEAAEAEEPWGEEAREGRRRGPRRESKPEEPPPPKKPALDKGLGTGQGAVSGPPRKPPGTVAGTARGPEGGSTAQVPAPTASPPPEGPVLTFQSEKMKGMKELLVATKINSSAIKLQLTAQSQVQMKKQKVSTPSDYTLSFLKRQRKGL

The target in the experiment is Menin (Homo sapiens) (UniProt O00255). The experiment is described as follows: Confirmation of Inhibitors Targeting the Menin-MLL Interaction in MLL Related Leukemias: Confirmation in an HTRF (commercial TR-FRET) Assay using His-tagged menin and biotin-labeled MLL peptide. The conditions noted are these: His-menin / biotin-MLL peptide binding; series mostly up to 126 µM. An excerpt:
qHTS Assay for Inhibitors Targeting the Menin-MLL Interaction in MLL Related Leukemias
NIH Chemical Genomics Center [NCGC]
NIH Molecular Libraries Probe Centers Network [MLPCN]
Assay Submitter (PI): Jolanta Grembecka, Tomasz Cierpicki, University of Virginia
Translocations of the MLL (Mixed Lineage Leukemia) gene are frequently found in human leukemias affecting both children and adults. Fusion of MLL to one of more than 60 genes results in generation of oncogenic proteins upregulating Hox genes, which are vital to blood cell development. Patients harboring fusion of the MLL gene suffer from aggressive leukemias and respond poorly to available therapies. All of the oncogenic fusion proteins have a preserved N-terminal fragment of MLL that has been identified to interact with menin. It has been recently discovered that association with menin is critical to the leukemogenic activity of the MLL fusion oncoproteins. Selective targeting of the menin-MLL interaction could provide an attractive therapeutic approach to develop novel drugs for MLL-related leukemias. Small molecules blocking the menin-MLL interaction should reverse the oncogenic potential of MLL fusion proteins.
We have developed and optimized a fluorescence polarization-based assay for the identification of Menin-MLL inhibitors. The assay was run employing two different MLL-derived peptides. The present assay uses a 12 amino acid peptide labeled with fluorescein at its N-terminus. This peptide consists of the menin high affinity binding motif from MLL and is potently bound by menin. Another peptide with a mutated sequence, labeled with Texas Red, was used in parallel as a less stringent screen for inhibitors.
The present assay uses an alternate technology to confirm hits from the primary screen - homogeneous time resolved fluorescence (HTRF).
The Menin protein, the MLL-wild type (w.t.) derived peptide (N-terminal 12 amino acids), the MLL-derived peptide labeled with Texas Red and the MLL-w.t. peptide labeled with Fluorescein were kindly supplied by laboratory of Dr. Jolanta Grembecka, University of Virginia. All protein and peptide solutions were stored in single use aliquots at -80C. The Eu3+ Cyrptate-conjugated mouse monoclonal antibody anti-6 Histidine (Eu3+-AB) and the Streptavidin-XL665 conjugate (XL665) were purchased from Cisbio International (Bedford, MA). All antibody and XL665 conjugate solution stocks were stored in single use aliquots at -20C. The Buffer components for all assays were purchased from Sigma-Aldrich (St. Louis, MO) and Invitrogen (Carlsbad, CA).
1. HTRF reaction buffer: 50 mM Tris-HCl pH 7.5, 50 mM NaCl, 1mM DTT.
Before use, 0.05% BSA is added.
2. His6-Menin protein, MLL-w.t. labeled with biotin.
Stored in singe use aliquots at -80C.
3. MLL-w.t. unlabeled peptide as positive control: 10 uM final in HTRF buffer.
1. Prepare His6-Menin at 200 nM, MLL-w.t.-biotin at 80 nM in HTRF buffer.
2. Prepare His6-Menin at 200 nM, MLL-w.t.-biotin at 80 nM and 10 uM MLL-w.t. unlabeled mixture in HTRF buffer.
3. Dispense 10 ul per well of reagent in step 1 in columns 2, 4-24 in a black 384 well plate, dispense 10 ul per well of reagents from steps 2 in column 1. Incubate plate at ambient for 15 minutes.
4. Transfer 1 uL per well of compound to plate and incubate at ambient for 1 hr.
5. Dispense 10uL of the donor (6His-Cryptate, 3.5 nM final conc.) and acceptor (SA_XL, 10nM final conc.) complex in the HTRF buffer with 0.01% BSA. Incubate for 1h.
(In general: Time-resolved FRET reads energy transfer from a long-lived donor to a nearby acceptor.)
Regarding `CCc1ccc(NC(=O)CSc2nc(O)cc(=O)n2C2CCCC2)cc1`, the Potency entry was “inactive”. The value for `Nc1cccc2c1C(=O)N(C(=O)c1ccco1)C2=O` was “inactive”. `COc1ccc(CCNCc2cc(C)n(-c3ccc(OC)cc3)c2C)cc1`: the Potency entry is “inactive”. To `CCN(CCn1cccn1)Cc1ccccc1OCC(O)CN1CCc2ccccc2C1` (stereo not given) belongs “inactive”; to `CCCN(CCC)CCCNC(=S)Nc1ccc2nc(N3CCCC3)cc(C)c2c1`, “inactive”. To `COc1ccccc1CNCC(=O)Nc1ccc(C#N)cc1` belongs “inactive”; to `NC(=NCCCCCCN=C(N)/N=C(\N)Nc1ccc(Cl)cc1)/N=C(\N)Nc1ccc(Cl)cc1`, 282 µM (active). The value for `O=C(COC(=O)c1ccc(NS(=O)(=O)c2cccs2)cc1)Nc1nc2c(F)c(F)c(F)cc2s1` was 39.8 µM (active); that for `CCC(C)C1NC(=O)C(CCNCS(=O)(=O)O)NC(=O)C(NC(=O)C(CCNCS(=O)(=O)O)NC(=O)C(NC(=O)C(CCNCS(=O)(=O)O)NC(=O)CCCCC(C)C)C(C)O)CCNC(=O)C(C(C)O)NC(=O)C(CCNCS(=O)(=O)O)NC(=O)C(CCNCS(=O)(=O)O)NC(=O)C(C(C)CC)NC1=O` (stereo not given) ({Heptanoyl(6-Me)}-[ξDab(CH2SO3H)]T[ξDab(CH2SO3H)][Dab][ξDab(CH2SO3H)]II[ξDab(CH2SO3H)][ξDab(CH2SO3H)]T; lactam 4-C; configuration not given here) was “inactive”; that for `CC1CCCCN1S(=O)(=O)c1ccc(C(=O)Nc2ccccc2-c2nc3ccccc3[nH]2)cc1` (stereo not given) was “inactive”.

In the case of `O=C(Nc1ccc2c(c1)OCO2)c1ccccc1`, the Potency entry is “inactive”. With `NS(=O)(=O)c1ccc(NC(=O)c2ccc(-c3ccccc3)cc2)cc1`, the Potency was 63.1 µM (active). Regarding `CCNc1ccccc1CP(=O)(c1ccccc1)c1ccccc1O` (stereo not given), the Potency is 89.1 µM (active). Consider `COCC(=O)Nc1cccc2ccccc12`, for which the Potency result was “inactive”. To `Cc1ccc(/C=C2\SC(=S)N(CC(=O)Nc3ncc(Cc4ccccc4Cl)s3)C2=O)cc1` belongs “inactive”; to `CCOc1cc(CNCCc2ccc(S(N)(=O)=O)cc2)ccc1OCc1ccccc1`, 251 µM (active).

On to `CC1CN(c2c3c(nc4ncnn24)CCCC3)CC(C)O1` (stereo not given), for which the Potency entry is “inactive”.

Consider `COc1ccccc1/C=C/C(=O)NC(=S)Nc1ccc(S(=O)(=O)N(C)c2ccccc2)cc1`, for which the Potency result is “inactive”. The value for `CCCNC(=O)c1ccc2c(=O)c(O)c(C)[nH]c2c1` was “inactive”; that for `COc1ccc(/C=C(\C#N)C(=O)NCc2ccccc2)cc1` was “inactive”; that for `Cc1cccc(Nc2nnc(SCC(=O)NC(=O)Nc3ccc4c(c3)OCCO4)s2)c1` was “inactive”.

With `COCCn1c(C)c(C)c2c(NCCc3ccccc3)ncnc21`, the Potency result is “inactive”. The value for `Cc1cnc(CNc2ccnc(-c3ccoc3)n2)cn1` was “inactive”. The value for `COc1ccc(CN2CCN(C(C)C(=O)N(C)Cc3cccc(F)c3)CC2)cc1OC` (stereo not given) was “inactive”; that for `COc1ccc(Cn2nnnc2C(c2ccccc2)N2CCN(C3CCCC3)CC2)cc1` (stereo not given) was “inactive”.

With `O=C(/C=C/c1ccccc1)c1cccs1`, the Potency entry was “inactive”.

Take `CC(=O)Nc1ccc(-c2cc(-c3ccc(NC(C)=O)cc3)nc(-c3ccc(NC(C)=O)cc3)n2)cc1`: the Potency was 79.4 µM (active). The value for `NC(=O)c1cc2ccccc2o/c1=N/NC(=O)c1cccc(F)c1` was “inactive”. The value for `CCc1oc2ccccc2c1C(=O)c1cc(Br)c(O)c(Br)c1` was “inactive”; that for `O=C1NC(=S)N/C1=C/c1ccc2ccccc2c1` was “inactive”.

For the compound `Cn1c(=O)[nH]c(=O)c2c1nc(Br)n2CCSc1nc2ccccc2o1`, the Potency entry was “inactive”. The value for `Cc1ccc(C(C[N+](=O)[O-])c2c(C)[nH]n(-c3ccccc3)c2=O)cc1` (stereo not given) was “inactive”; that for `Cc1ccccc1-c1cncnc1NC1CCNCC1` was “inactive”; that for `Oc1ccc(Nc2ncnc3c2oc2ccccc23)cc1` was “inactive”. To `C[C@@H]1CN(C(=O)c2nc3ccc(Cl)cn3c2CNCC[C@@H]2C[C@@H]3C=C[C@H]2C3)C[C@H](C)O1` belongs “inactive”.

As to `C=C(C)[C@@H]1CC=C(CN2CCN(Cc3ccccc3)CC2)CC1`, the Potency result was “inactive”. Turning to `CC(NC(=O)c1cnc2ccccc2n1)c1ccccc1` (stereo not given), the Potency result is “inactive”. To `O=C(CSc1ccc(Cl)cc1)Nc1ccc(NC(=O)c2ccco2)cc1` belongs “inactive”. The value for `CCOC(=O)CCC(=O)NCc1ccc2c(c1)cc(C)n2C` was “inactive”; that for `CCOc1ccc(NC(=O)c2cccc(OC(=S)N3CCC(C)CC3)c2)cc1` was “inactive”.

The values are drawn from PubChem BioAssay AID2778 (National Center for Advancing Translational Sciences (NCATS), 2010).
